# Assay outcomes (PubChem)
# An excerpt weighted towards active compounds, which were near 2.4% of everything screened.
# D2 antagonist: antagonizes the human D2 dopamine receptor; P14416; 340,000 compounds, 2% hits; AID 485344; inhibition, % at 10 µM; HEK293 TREx D2 cells, calcium flux, dopamine EC80; in the data active means inhibition above about 30%; inactive means below that, where a call was filed; further: 0% is about no effect
# Target sequence (P14416 whole entry, looked up): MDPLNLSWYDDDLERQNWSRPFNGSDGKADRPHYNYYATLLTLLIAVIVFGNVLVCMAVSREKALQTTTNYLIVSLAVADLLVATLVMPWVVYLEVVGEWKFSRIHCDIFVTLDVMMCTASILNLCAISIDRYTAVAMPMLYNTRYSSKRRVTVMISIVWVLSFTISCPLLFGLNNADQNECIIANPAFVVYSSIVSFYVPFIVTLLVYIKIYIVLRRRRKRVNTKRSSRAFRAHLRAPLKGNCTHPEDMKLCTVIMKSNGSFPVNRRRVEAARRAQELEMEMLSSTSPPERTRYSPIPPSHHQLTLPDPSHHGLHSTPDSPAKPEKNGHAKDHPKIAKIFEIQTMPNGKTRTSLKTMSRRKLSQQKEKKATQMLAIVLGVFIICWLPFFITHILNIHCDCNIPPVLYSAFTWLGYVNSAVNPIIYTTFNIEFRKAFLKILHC
#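 Calcium flux kinetic readout in an inducible HEK293 TREx D2 line plated overnight at 30 C. After 180 s compound exposure, an EC80 dopamine challenge follows with another 180 s kinetic read to detect antagonism.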
# D2 ag-1: activates the human D2 dopamine receptor; 340,000 compounds, 0.53% hits; HEK293 T-REx D2 cells, calcium flux agonist mode; activation, % at 2 µM;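 active means activation over 3 SD above normal in the single-dose calcium agonist read, cut at about 30% in these data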; further: 0% is about no effect
#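 Agonism scored from kinetic calcium signal (1 read/sec, 180 s) following compound pin transfer, after a 10 s baseline. Cells: HEK293 Trex line expressing inducible D2 receptor coupled to calcium, dye-loaded after overnight culture at 30 C.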
# D2 PAM-1: potentiates the human D2 dopamine receptor allosterically; DiscoveRx D2 beta-arrestin cells, luminescence, 90 min; 100% = 57 uM dopamine signal; potentiation, % (test concentration not listed); 360,000 compounds, 0.23% hits; in the data active means potentiation above about 50%; inconclusive means mostly about 30% to 49%
#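 D2 cells co-treated with compound plus 50 nM dopamine (EC20) for 90 min at 37 deg C to detect potentiation. Beta-arrestin recruitment was read as enzyme-fragment luminescence after 1 h at ambient temperature. Full response was set by 57 uM dopamine.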
# D2 ag-2: activates the human D2 dopamine receptor; P14416; DiscoveRx PathHunter D2 beta-arrestin, luminescence, 90 min; 100% = 57 uM dopamine signal; activation, % (test concentration not listed); 360,000 compounds, 0.084% hits; in the data active means activation above about 40%; inconclusive means between about 15% and that limit
#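 Agonist mode: compounds alone added to overnight-plated D2 PathHunter cells for 90 min at 37 C, with 57 uM final dopamine (EC100) defining full response. Beta-arrestin recruitment detected by chemiluminescent reagent, read after 1 h at ambient temperature.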
# D2 PAM-2: positively modulates the human D2 dopamine receptor allosterically. P14416. potentiation, % at 10 µM. 340,000 compounds, 0.34% hits. HEK293 T-REx D2, calcium flux, EC20 dopamine potentiation;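 active means potentiation over 3 SD above the plate norm, cut at about 30% in these data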; further: 0% is about no effect
#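 Cells plated with tetracycline inducer and held overnight at 30 C; calcium dye loaded 30–90 min at room temperature; baseline taken, compound added and read 180 s; EC20 dopamine then added and read 180 s.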
# Numbers without * were called inactive; ? = inconclusive; . = no result given.
SMILES,D2 antagonist,D2 ag-1,D2 PAM-1,D2 ag-2,D2 PAM-2
CC[C@@]1(C(=O)OC)N[C@H](CN(C)C(=O)c2ccc(C(C)(C)C)cc2)[C@@H]2C(=O)N(Cc3ccccc3)C(=O)[C@@H]21,.,.,2,2,.
CCOc1ccccc1NC(=O)COC(=O)c1ccccc1SCC(=O)N1CCCC1,1,0,8,6,2
CN(C(=O)CN1C(=O)C2C3CC(C(Br)C3Br)C2C1=O)C1CCCCC1 (stereo not given),31*,0,0,2,9
Cc1ccc(NC(=O)CN2C(=O)CCc3cc(S(=O)(=O)N4CCOCC4)ccc32)cc1F,.,1,.,.,0
CC(C)c1ccc(NC(=O)C2CC3CCC2C3)cc1 (stereo not given),11,0,-2,0,-4
CC(C)CN(CCCNC(=O)CC1Oc2ccccc2NC1=O)CC(C)C (stereo not given),22,0,4,3,-6
Cc1ccc2cc(CN(CC3CCCO3)C(=S)NCc3ccco3)c(=O)[nH]c2c1C (stereo not given),33*,-1,-5,-11,5
COc1ccc2c(c1)Sc1ccccc1N2CCN(C)C,40*,-2,-37,-4,.
COc1ccccc1NC(=O)C1CCN(S(=O)(=O)c2cn(C)cn2)CC1,.,1,.,.,-4
COc1ccc(-n2nc3c(N4CCCC(C(=O)NCc5ccccc5C)C4)nnc(C)c3c2C)cc1 (stereo not given),.,0,.,.,3
Cc1nc2c3ccccc3n(CCN3CCCCC3)c2s1,40*,-1,.,.,4
COc1cc(C2Nc3cccc4cccc(c34)N2)ccc1OC(C)=O,-4,-1,?,7,6
Cc1ccccc1NC(=O)C(=O)NCC1(c2ccccc2)CCCC1,.,20,.,.,-19
COc1cc(CO)ccc1Oc1nnnn1-c1ccc(C(N)=O)cc1,31*,0,-6,-1,-6
O=C(NCc1cccc(CNC(=O)C(=O)NCC2CCCO2)c1)C(=O)NCC1CCCO1 (stereo not given),30*,0,-2,0,7
CCN(CC)S(=O)(=O)c1cccc(NC(=O)COC(=O)C2COc3ccccc3O2)c1 (stereo not given),13,-1,-12,1,-9
Cc1ccccc1NC(=S)N1CCCC(c2nc3ccccc3[nH]2)C1 (stereo not given),32*,0,-21,-6,-1
O=C(Nc1cccc(Oc2ccccc2)c1)c1ccc(-n2cncn2)c2ccoc12,.,.,6,6,.
CCCCN1C(N)=NC[C@H]1Cc1ccc(O)cc1,48*,0,-9,-5,-4
O=C(Cc1ccccc1)Nn1c(O)c(/C=C2\C=Nc3ccccc32)sc1=S,-13,34*,-13,-2,-3
Cc1ccc(NC(=O)CCNS(=O)(=O)c2ccc3c(c2)CCCC(=O)N3)cc1,.,-2,.,.,3
COc1ccc(CNC(=O)CCc2c(C)nn(-c3ccc(N4CCOCC4)nn3)c2C)cc1,.,.,.,.,-13
CCc1ccccc1N1C(=O)N(Cc2ccccc2C)c2ccccc2S1(=O)=O,.,0,.,.,9
O=C(CCc1ccc(S(=O)(=O)N2CCOCC2)cc1)N/N=C/c1ccc(O)c(O)c1O,-3,1,82*,?,10
N/C(Cc1ccc([N+](=O)[O-])cc1)=N\OC(=O)C(c1ccccc1)c1ccccc1,12,0,89*,12,-5
SMILES,D2 antagonist,D2 ag-1,D2 PAM-1,D2 ag-2,D2 PAM-2
Cc1[nH]c(=O)[nH]c(=O)c1S(=O)(=O)Nc1ccc(Oc2ccccc2)cc1,-8,0,3,-2,6
COCc1ccc(CN2CCC(C(=O)Nc3cccc(-c4cscn4)c3)CC2)o1,32*,0,-42,-3,-22
CCCn1c(C(=O)OC)cc2c1ccn2-c1ccc(F)cc1,10,1,8,-3,32*
O=C(O)CSCCc1ccccn1,53*,-1,-4,-2,-19
CCOC(=O)C1(Cc2ccccc2C(F)(F)F)CCN(CCCn2cccn2)CC1,48*,0,-14,-3,-22
NC(=O)c1ccc(C(=O)c2ccc([N+](=O)[O-])cc2)cc1,-1,0,62*,5,-9
